Targets with a hit are over-represented here; the source holds about 8,800 in all. About 0.5% of all pairs of compound and target were hits. A number with no mark means an inactive call.
Legend:
Assay in all cases: log2 fold change, soluble protein after heating vs DMSO (PISA); higher = thermal stabilisation; K562 lysate, 10 uM; active = over 0.2 and 3.5 SD of the protein, either way, in both replicates (recomputed)
nilotinib = compound: Cc1cn(-c2cc(NC(=O)c3ccc(C)c(Nc4nccc(-c5cccnc5)n4)c3)cc(C(F)(F)F)c2)cn1 [nilotinib]
Procedure, shortened: (§1)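 A 30 min treatment with 10 μM compound was applied to crude K562 extract at 1 mg/mL protein in PBS pH 7.4 with 1 mM MgCl2. Heating for 3 min spanned 48°C-58°C, after which aliquots were pooled, adjusted to 0.5% NP-40 at 4°C and spun at 21,000xg for 90 min. TMTpro 16plex LC-MS/MS of the supernatant, with channel sums equalised, gave values recorded as log-two fold change in thermal stability against solvent controls, from duplicates.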

[1] = compound: Cc1nc(Nc2n[nH]c3c2CN(C(=O)N[C@H](CN(C)C)c2ccccc2)C3(C)C)c2sccc2n1
Procedure, shortened: as §1

dasatinib = compound: Cc1nc(Nc2ncc(C(=O)Nc3c(C)cccc3Cl)s2)cc(N2CCN(CCO)CC2)n1 [dasatinib]
Procedure, shortened: as §1

[2] = compound: Cc1ncc(-c2ccnc(Nc3ccc(S(C)(=O)=O)cc3)n2)n1C(C)C
Procedure, shortened: as §1

[3] = compound: Cn1cc(-c2ccc3c(c2)CCN3C(=O)Cc2cccc(C(F)(F)F)c2)c2c(N)ncnc21
Procedure, shortened: as §1

quisinostat = compound: Cn1cc(CNCC2CCN(c3ncc(C(=O)NO)cn3)CC2)c2ccccc21 [quisinostat]
Procedure, shortened: as §1

tipifarnib = compound: Cn1cncc1[C@@](N)(c1ccc(Cl)cc1)c1ccc2c(c1)c(-c1cccc(Cl)c1)cc(=O)n2C [tipifarnib]
Procedure, shortened: as §1

[4] = compound: NC(=O)Nc1cc(-c2cccc(F)c2)sc1C(=O)N[C@H]1CCCNC1
Procedure, shortened: as §1

[5] = compound: NC(=O)c1cnc(N[C@@H]2CCCC[C@@H]2N)nc1Nc1cccc(-n2nccn2)c1
Procedure, shortened: as §1

[6] = compound: NC1(c2ccc(-c3nc4ccn5c(=O)[nH]nc5c4cc3-c3ccccc3)cc2)CCC1
Procedure, shortened: as §1

[7] = compound: NCC(=O)Nc1ccc(-n2nc(C(F)(F)F)cc2-c2ccc3c(ccc4ccccc43)c2)cc1
Procedure, shortened: as §1

vorinostat = compound: O=C(CCCCCCC(=O)Nc1ccccc1)NO [vorinostat]
Procedure, shortened: as §1

silmitasertib = compound: O=C(O)c1ccc2c(c1)nc(Nc1cccc(Cl)c1)c1ccncc12 [silmitasertib]
Procedure, shortened: as §1

[8] = compound: O=C1NC(=O)C(c2cnc3ccccn23)=C1c1cn2c3c(cc(F)cc13)CN(C(=O)N1CCCCC1)CC2
Procedure, shortened: as §1

entospletinib = compound: c1cn2cc(-c3ccc4cn[nH]c4c3)nc(Nc3ccc(N4CCOCC4)cc3)c2n1 [entospletinib]
Procedure, shortened: as §1

Sequence of UniProt Q14008 (Q14008 whole entry, looked up): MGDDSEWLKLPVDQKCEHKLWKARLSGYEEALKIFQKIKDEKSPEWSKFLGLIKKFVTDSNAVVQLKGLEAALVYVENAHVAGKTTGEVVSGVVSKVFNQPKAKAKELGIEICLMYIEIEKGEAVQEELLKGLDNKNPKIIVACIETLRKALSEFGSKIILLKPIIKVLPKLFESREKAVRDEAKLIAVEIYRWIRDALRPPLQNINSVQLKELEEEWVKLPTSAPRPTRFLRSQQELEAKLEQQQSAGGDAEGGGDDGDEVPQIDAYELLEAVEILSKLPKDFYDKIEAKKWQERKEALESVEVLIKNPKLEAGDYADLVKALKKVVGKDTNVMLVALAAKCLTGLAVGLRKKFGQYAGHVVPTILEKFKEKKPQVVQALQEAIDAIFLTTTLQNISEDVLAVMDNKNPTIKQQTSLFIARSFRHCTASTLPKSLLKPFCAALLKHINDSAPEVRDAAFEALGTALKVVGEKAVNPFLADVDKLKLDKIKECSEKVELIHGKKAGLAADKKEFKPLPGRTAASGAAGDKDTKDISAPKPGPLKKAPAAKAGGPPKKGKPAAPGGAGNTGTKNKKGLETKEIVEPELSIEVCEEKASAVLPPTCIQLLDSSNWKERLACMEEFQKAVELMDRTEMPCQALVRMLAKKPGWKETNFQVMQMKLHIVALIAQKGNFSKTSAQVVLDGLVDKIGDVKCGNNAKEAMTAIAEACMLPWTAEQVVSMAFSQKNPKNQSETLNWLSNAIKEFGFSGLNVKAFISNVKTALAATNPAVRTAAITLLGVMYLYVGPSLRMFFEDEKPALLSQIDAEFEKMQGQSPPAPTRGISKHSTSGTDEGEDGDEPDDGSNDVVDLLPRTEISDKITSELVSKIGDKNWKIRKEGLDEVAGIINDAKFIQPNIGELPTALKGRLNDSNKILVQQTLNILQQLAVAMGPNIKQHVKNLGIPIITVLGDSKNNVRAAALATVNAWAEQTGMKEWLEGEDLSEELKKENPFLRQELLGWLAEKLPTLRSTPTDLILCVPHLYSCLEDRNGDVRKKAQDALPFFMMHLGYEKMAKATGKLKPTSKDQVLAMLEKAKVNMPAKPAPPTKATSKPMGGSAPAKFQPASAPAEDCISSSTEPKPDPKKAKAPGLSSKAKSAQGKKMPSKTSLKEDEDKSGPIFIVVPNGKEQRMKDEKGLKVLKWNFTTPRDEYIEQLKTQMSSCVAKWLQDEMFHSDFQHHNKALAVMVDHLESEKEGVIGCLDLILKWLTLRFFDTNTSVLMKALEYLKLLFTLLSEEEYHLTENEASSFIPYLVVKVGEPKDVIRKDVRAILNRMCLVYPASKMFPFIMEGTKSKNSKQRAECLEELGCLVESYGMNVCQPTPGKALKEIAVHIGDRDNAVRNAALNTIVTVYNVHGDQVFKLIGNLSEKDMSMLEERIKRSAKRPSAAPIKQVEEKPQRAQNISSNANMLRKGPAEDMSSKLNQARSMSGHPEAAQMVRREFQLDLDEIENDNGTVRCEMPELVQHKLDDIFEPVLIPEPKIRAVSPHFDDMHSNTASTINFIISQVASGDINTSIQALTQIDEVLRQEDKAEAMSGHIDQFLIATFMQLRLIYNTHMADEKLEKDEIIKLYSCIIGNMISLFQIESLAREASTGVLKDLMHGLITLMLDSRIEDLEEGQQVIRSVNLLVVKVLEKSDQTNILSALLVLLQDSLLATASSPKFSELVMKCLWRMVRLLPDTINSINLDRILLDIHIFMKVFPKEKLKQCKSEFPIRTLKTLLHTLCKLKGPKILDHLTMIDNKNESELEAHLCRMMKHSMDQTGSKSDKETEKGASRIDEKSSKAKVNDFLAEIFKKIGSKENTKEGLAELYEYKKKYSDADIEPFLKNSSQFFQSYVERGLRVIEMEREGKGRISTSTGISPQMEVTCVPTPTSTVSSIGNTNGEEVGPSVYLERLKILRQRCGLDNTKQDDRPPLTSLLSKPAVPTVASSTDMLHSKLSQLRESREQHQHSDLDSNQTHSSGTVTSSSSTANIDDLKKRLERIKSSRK
Sequence of UniProt P09543 (P09543 whole entry, looked up): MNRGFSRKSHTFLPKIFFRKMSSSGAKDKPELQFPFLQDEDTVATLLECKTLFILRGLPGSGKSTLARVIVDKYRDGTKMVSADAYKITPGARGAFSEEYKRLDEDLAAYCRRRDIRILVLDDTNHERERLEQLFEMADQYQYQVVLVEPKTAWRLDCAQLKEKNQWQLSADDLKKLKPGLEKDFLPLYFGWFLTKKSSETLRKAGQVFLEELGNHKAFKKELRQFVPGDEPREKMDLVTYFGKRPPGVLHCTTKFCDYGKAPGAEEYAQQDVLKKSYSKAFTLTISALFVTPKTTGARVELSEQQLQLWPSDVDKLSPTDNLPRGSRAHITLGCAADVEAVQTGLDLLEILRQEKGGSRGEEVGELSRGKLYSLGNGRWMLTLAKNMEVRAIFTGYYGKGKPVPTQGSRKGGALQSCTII
Sequence of UniProt O60716 (O60716 whole entry, looked up): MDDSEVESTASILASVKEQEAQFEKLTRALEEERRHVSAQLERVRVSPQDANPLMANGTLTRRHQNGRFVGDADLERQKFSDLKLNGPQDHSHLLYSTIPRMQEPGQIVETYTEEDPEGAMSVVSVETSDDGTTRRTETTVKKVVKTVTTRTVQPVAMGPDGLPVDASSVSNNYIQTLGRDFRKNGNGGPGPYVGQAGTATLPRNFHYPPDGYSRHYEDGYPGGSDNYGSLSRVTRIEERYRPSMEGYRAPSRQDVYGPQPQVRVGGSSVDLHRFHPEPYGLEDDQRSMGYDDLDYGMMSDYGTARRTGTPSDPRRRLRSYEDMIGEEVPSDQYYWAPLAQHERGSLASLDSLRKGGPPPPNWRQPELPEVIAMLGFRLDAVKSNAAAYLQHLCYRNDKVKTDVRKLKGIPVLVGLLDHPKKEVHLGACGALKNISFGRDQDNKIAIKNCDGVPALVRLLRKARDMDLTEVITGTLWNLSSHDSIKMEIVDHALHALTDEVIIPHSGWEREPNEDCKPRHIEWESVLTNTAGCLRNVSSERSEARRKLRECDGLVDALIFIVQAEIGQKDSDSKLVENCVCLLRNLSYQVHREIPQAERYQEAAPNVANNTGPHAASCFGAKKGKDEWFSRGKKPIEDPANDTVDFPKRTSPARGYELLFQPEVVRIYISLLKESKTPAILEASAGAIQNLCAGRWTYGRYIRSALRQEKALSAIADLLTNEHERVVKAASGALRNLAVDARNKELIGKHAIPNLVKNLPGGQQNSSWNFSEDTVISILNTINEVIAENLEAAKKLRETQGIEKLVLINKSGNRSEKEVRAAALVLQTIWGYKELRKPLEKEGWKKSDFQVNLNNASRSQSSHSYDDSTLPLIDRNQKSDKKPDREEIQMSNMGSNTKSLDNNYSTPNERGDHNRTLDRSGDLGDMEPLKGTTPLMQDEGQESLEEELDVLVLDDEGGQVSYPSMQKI
Sequence of UniProt Q9NSV4 (Q9NSV4 whole entry, looked up): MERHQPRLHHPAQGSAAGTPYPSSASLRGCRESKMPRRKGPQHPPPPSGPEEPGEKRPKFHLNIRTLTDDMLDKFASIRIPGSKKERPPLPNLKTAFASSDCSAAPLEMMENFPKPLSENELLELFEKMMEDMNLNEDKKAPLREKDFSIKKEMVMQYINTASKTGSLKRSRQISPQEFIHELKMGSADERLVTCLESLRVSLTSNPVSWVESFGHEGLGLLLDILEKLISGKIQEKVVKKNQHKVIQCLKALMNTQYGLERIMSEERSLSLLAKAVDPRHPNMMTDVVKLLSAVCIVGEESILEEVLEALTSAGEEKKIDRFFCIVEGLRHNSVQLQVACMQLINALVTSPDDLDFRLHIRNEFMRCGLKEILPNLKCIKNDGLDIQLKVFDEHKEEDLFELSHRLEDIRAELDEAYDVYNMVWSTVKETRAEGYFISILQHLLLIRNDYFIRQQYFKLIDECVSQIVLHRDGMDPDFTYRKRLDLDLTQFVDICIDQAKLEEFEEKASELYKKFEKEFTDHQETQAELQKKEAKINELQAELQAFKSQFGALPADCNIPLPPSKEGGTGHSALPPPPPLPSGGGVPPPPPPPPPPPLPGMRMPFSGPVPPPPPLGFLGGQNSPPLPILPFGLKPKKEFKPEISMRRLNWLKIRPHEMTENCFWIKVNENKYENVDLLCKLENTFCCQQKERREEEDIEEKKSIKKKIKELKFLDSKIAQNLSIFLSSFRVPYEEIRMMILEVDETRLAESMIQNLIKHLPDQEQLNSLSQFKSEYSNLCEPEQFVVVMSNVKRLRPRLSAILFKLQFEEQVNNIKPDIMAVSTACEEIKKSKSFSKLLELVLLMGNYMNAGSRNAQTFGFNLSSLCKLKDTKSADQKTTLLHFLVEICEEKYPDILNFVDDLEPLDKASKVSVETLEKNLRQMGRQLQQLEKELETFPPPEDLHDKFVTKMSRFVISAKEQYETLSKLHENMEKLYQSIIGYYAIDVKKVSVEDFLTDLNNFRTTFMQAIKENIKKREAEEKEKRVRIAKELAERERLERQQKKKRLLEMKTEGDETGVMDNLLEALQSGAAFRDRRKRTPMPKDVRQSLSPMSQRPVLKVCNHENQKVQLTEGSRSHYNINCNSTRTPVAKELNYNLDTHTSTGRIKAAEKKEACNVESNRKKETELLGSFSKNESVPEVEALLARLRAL
Sequence of UniProt Q13217 (Q13217 whole entry, looked up): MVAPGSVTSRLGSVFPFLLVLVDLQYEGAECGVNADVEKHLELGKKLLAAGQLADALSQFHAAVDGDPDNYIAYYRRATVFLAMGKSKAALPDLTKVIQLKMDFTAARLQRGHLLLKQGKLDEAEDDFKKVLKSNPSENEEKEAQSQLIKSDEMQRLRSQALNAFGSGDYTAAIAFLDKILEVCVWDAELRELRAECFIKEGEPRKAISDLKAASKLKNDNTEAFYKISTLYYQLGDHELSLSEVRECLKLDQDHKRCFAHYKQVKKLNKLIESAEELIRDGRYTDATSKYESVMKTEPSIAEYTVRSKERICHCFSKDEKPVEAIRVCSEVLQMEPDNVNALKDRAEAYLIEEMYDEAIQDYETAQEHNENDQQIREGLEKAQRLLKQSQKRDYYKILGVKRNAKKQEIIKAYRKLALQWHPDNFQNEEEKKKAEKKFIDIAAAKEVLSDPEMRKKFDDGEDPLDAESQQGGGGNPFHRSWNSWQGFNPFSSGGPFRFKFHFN

Target | log2 fold change (nilotinib) | log2 fold change [1] | log2 fold change (dasatinib) | log2 fold change [2] | log2 fold change [3] | log2 fold change (quisinostat) | log2 fold change (tipifarnib) | log2 fold change [4] | log2 fold change [5] | log2 fold change [6] | log2 fold change [7] | log2 fold change (vorinostat) | log2 fold change (silmitasertib) | log2 fold change [8] | log2 fold change (entospletinib)
CKAP5 (UniProt Q14008) | 0 | 0.002 | -0.024 | -0.005 | 0.026 | -0.03 | -0.028 | 0.021 | 0.01 | 0.006 | -0.013 | -0.269 (active) | 0.011 | 0.002 | 0.005
CIC (UniProt I3L2J0) | 0.045 | 0.024 | 0 | 0.001 | 0.006 | 0.027 | -0.087 | -0.053 | -0.073 | 0.014 | -0.002 | -0.108 | -0.011 | 0.075 | 0.033
COG6 (UniProt Q9Y2V7) | 0.004 | 0.038 | -0.085 | -0.041 | -0.005 | -0.068 | -0.045 | -0.016 | -0.008 | -0.06 | 0.021 | -0.254 (active) | 0.072 | 0.09 | 0.026
CHFR (UniProt Q96EP1) | 0.035 | 0.082 | 0.017 | 0.019 | 0.049 | 0.02 | 0.013 | 0.036 | 0.246 | 0.005 | -0.219 | -0.143 | 0.057 | 0.004 | -0.083
DES (UniProt P17661) | 0.009 | -0.04 | -0.024 | 0.004 | -0.057 | -0.162 | -0.008 | 0 | 0.041 | 0.034 | 0.108 | 0.097 | 0.03 | 0.05 | 0.027
CHML (UniProt P26374) | -0.001 | 0.013 | 0.035 | -0.011 | -0.001 | 0 | -0.031 | -0.015 | -0.008 | 0.002 | 0.029 | -0.286 (active) | 0.003 | -0.022 | 0.006
CPT1A (UniProt P50416) | -0.012 | 0.049 | 0.015 | -0.022 | 0.008 | 0.308 (active) | 0.056 | -0.09 | -0.028 | -0.038 | -0.033 | 0.406 (active) | -0.001 | -0.002 | -0.06
DEF6 (UniProt Q9H4E7) | -0.058 | 0.046 | -0.034 | 0.033 | 0.006 | -0.044 | 0.027 | 0.067 | 0.044 | -0.01 | 0.085 | -0.416 (active) | 0.032 | -0.045 | 0.022
CHUK (UniProt O15111) | -0.029 | 0.015 | -0.091 | 0.035 | 0.059 | -0.131 | -0.015 | 0.078 | -0.006 | -0.116 | -0.016 | -0.492 (active) | 0.103 | 0.054 | 0.012
CNST (UniProt Q6PJW8) | 0.125 | 0.029 | 0.023 | -0.123 | 0 | -0.005 | 0.054 | -0.002 | 0 | 0.041 | 0.051 | 0.056 | -0.028 | -0.067 | -0.024
CORO1A (UniProt P31146) | 0.003 | -0.012 | -0.146 | 0.022 | 0.034 | -0.028 | 0.032 | -0.015 | -0.017 | -0.026 | 0.094 | -0.412 (active) | -0.003 | 0.025 | 0.116
CKAP2 (UniProt Q8WWK9) | 0.075 | 0.07 | 0.004 | 0.036 | -0.014 | -0.098 | -0.053 | -0.015 | -0.049 | -0.023 | 0.434 (active) | 0.011 | -0.013 | -0.044 | 0.033
CNP (UniProt P09543) | 0.033 | 0.023 | -0.047 | -0.007 | 0.003 | -0.028 | -0.055 | -0.009 | -0.007 | -0.009 | -0.017 | -0.298 (active) | -0.001 | 0.059 | 0.017
CSPP1 (UniProt Q1MSJ5) | -0.105 | -0.014 | 0.046 | 0.011 | -0.062 | 0.026 | 0.078 | 0.015 | -0.227 | 0.011 | 0.122 | 0.085 | -0.027 | 0.043 | 0.003
COG2 (UniProt Q14746) | 0.024 | 0.008 | -0.024 | 0.096 | -0.002 | -0.029 | -0.06 | 0.055 | 0.001 | 0.009 | -0.031 | -0.315 (active) | 0.055 | 0.061 | 0.058
DARS (UniProt P14868) | 0.01 | -0.004 | -0.032 | -0.015 | 0.063 | -0.007 | 0.01 | 0.044 | -0.008 | 0.002 | 0.003 | -0.327 (active) | 0.056 | 0.019 | 0.035
DNAJC3 (UniProt Q13217) | 0.029 | -0.019 | 0.074 | 0.008 | 0.023 | 0.11 | -0.085 | -0.055 | 0.012 | 0.005 | -0.029 | 0.064 | 0.017 | 0.033 | 0
DHRS1 (UniProt Q96LJ7) | -0.009 | -0.043 | 0.063 | -0.064 | -0.042 | 0.012 | 0.055 | -0.001 | 0.033 | -0.026 | -0.154 | -0.561 (active) | -0.021 | -0.055 | -0.138
DNM2 (UniProt P50570) | 0 | -0.015 | -0.045 | -0.016 | 0.028 | 0.016 | 0.011 | 0.034 | 0.037 | 0.009 | 0.011 | -0.27 (active) | 0.061 | -0.021 | 0.014
DIAPH3 (UniProt Q9NSV4) | -0.019 | 0.019 | -0.167 | -0.021 | 0.029 | -0.093 | -0.041 | 0.057 | 0.077 | 0.019 | -0.047 | -0.584 (active) | 0.067 | -0.006 | -0.017
CTNND1 isoform 3 (UniProt O60716) | -0.027 | -0.02 | 0.006 | -0.017 | 0.009 | -0.065 | -0.06 | 0.027 | 0.065 | -0.065 | -0.017 | -0.371 (active) | 0.034 | -0.014 | -0.005

Source: the supplement of paper PMC10849652
